Screens from PubChem.
Only some compounds are listed: those with a hit (about 2.9% of all), similar ones and a draw of the others.
FXN GAA850 act: FXN promoter activators, primary screen, cell-based, luciferase luminescence, HEK293 lucGAA850; hit rate 0.56% among 360,000; AID 540364, 2011; activation, % at 6 µM; HEK293 lucGAA850 FXN promoter luciferase reporter, 24 h; percent of 10 µM SAHA response;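 active = activation above the average of all compounds screened plus 3 SD, cutoff fixed separately per campaign, cut at about 7.5% in these data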
SMARCA2 activ: SMARCA2 (BRM) function activators, primary screen, cell-based, luminescence, high throughput; hit rate 1% among 370,000; MG213 cells, MMTV-luciferase reporter, dexamethasone, overnight; activation, % at 9.1 µM; in the data active = activation above about 7.8%
KLK7 zymogen act: proKLK7 zymogen activators, primary screen, biochemical, fluorescence intensity; purified proKLK7, EDANS-DABCYL substrate fluorescence; 100% is mature enzyme control, 0% vehicle; activation, % at 7 µM; hit rate 0.9% among 370,000;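 active = activation above the mean of all tested compounds plus 3 SD, computed per campaign excluding outliers beyond control limits, cut at about 13% in these data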
Target sequence (P49862 whole entry, looked up): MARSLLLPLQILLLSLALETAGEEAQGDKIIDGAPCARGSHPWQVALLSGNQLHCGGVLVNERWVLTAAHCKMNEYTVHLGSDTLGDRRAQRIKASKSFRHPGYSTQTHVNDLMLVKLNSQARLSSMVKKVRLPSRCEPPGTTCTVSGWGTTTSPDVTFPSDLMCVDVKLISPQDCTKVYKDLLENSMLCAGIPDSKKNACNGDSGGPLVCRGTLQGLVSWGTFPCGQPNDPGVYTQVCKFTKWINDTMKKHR
FAS TE block: FAS thioesterase domain inhibitors, primary screen, biochemical, fluorescence intensity, uHTS | Fatty acid synthase (Homo sapiens), P49327 | recombinant FAS-TE, OMFH fluorogenic substrate, fluorescence endpoint | inhibition, % at 15 µM | hit rate 0.67% among 360,000 | AID 602261, 2012;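 active = compounds whose normalised, plate-corrected inhibition of enzyme fluorescence in the single-dose primary screen is 50% or more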
FAS-TE inh conf: FAS thioesterase domain inhibitors, confirmation, biochemical, fluorescence intensity, single concentration | shares compounds with FAS TE block | recombinant FAS-TE, OMFH fluorogenic substrate | inhibition, % at 15 µM | hit rate 45% among 2,300 | AID 624325, 2012;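 active = compounds inhibiting the enzyme by at least 50% at 15 µM in any one of the replicates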
Each line names hits and unclear results; the compound was inactive in the other large screens (follow-up assays come after a bar, where shown).

Cc1ccc(S(=O)(=O)Nc2ccc3c(c2)C(=O)N([C@H](C)CO)C[C@H](C)[C@H](CN(C)C(=O)Nc2cccc4ccccc24)OCCCC[C@@H](C)O3)cc1	FAS TE block 61.4 | FAS-TE inh conf inactive
Cc1cccc(Oc2cc(NC(=O)Cn3cnc([N+](=O)[O-])n3)cc([N+](=O)[O-])c2)c1	FAS TE block 59 | FAS-TE inh conf inactive
O=c1cc(-c2ccccc2)oc2ccc3ccccc3c12	none
CCOc1cc(/C=N/Nc2nc(N3CCCCC3)nc(N3CCCCC3)n2)ccc1OC(=O)c1ccco1	FAS TE block 71 | FAS-TE inh conf inactive
CCN(CC)Cc1c(O)ccc2c(=O)c(-c3ccc4c(c3)OCCO4)coc12	none
O=C(NN1CCOCC1)c1cc(-c2ccccc2)nc2ccccc12	none
COc1cc(OC)c(C2=NOC(C(=O)N3CCc4ccccc4C3)C2)cc1Cl (stereo unspecified)	FAS TE block 80 | FAS-TE inh conf 60
Cc1cccc([C@@H]2[C@@H]3C(=O)N(Cc4ccccc4)C(=O)[C@@H]3[C@]3(Cc4ccccc4)C(=O)N(c4ccc(C(F)(F)F)cc4)C(=O)N23)c1	FAS TE block 90.3 | FAS-TE inh conf inactive
O=C(Cn1cc([N+](=O)[O-])ccc1=O)NCC1COc2ccccc2O1 (stereo unspecified)	FAS TE block 52 | FAS-TE inh conf 55
O=C(O)C1CCCN1C(=O)C12CC3CC(CC(C3)C1)C2 (stereo unspecified)	none
Cc1cccn2c(=O)nc(SCC(=O)N3N=C(c4cccs4)CC3c3ccc(F)cc3)nc12 (stereo unspecified)	FAS TE block 54 | FAS-TE inh conf inactive
Cc1sc2ncnc(N3CCC(C(=O)Nc4sc5c(c4C(N)=O)CCC(C)C5)CC3)c2c1C (stereo unspecified)	FAS TE block 66 | FAS-TE inh conf inactive
COc1ccccc1NC(=O)C(C)OC(=O)C1CCN(S(=O)(=O)c2ccccc2C(F)(F)F)CC1 (stereo unspecified)	none
Cc1ccccc1NS(=O)(=O)c1cc(C(=O)N2CCc3ccccc3C2)ccc1C	none
CC(=O)OCCCNc1cc(Sc2nc3ccccc3s2)c2nonc2c1[N+](=O)[O-]	FAS TE block 82 (no result: SMARCA2 activ, KLK7 zymogen act) | FAS-TE inh conf 67
O=C(/C=C/c1cccnc1)c1ccc(F)c(F)c1	none
N#CC1(NC(=O)COC(=O)c2cc([N+](=O)[O-])ccc2N2CCOCC2)CCCCC1	FAS TE block 68 | FAS-TE inh conf 80
COc1cc(/C=N/Nc2nc(Nc3ccccc3)nc(N3CCOCC3)n2)ccc1OC(=O)c1ccco1	FAS TE block 67 | FAS-TE inh conf inactive
N#Cc1cc(-c2ccccc2)nc(Oc2ccc(Cl)cc2)n1	FAS TE block 65 | FAS-TE inh conf 53
COc1ccc(Cc2nc3ccc(S(N)(=O)=O)cc3[nH]2)cc1OC	none (no result: FXN GAA850 act, FAS TE block)
CCN(CC)CCNC(=O)c1cn(CC)c2ccc(S(=O)(=O)N3CCOCC3)cc2c1=O	none
COc1ccccc1N1CCN(CC(=O)c2ccc3ccn(C(C)=O)c3c2)CC1	none (no result: SMARCA2 activ, KLK7 zymogen act)
Cc1nc2c(OCc3ccc(Cl)cc3Cl)cccn2c1N(C)Cc1cccs1	none
O=C(Cn1cnc2c(OCc3ccccc3)ncnc21)NCc1ccc2[nH]ccc2c1	none
COc1ccc(C2c3[nH]c4ccccc4c3CCN2C(=O)c2ccc(=O)n(C)n2)c(F)c1 (stereo unspecified)	none
CCN1C(=O)[C@H]2[C@@H](c3ccc(-c4ccc5c(c4)OCO5)cc3)N[C@@](Cc3ccccc3)(C(=O)OC)[C@H]2C1=O	FAS TE block 67 | FAS-TE inh conf inactive
Cc1cc(NC(=O)c2sc3ccccc3c2O)no1	none
COc1cc(-c2ccc(Nc3ccccc3C(=O)O)c(OC)c2)ccc1Nc1ccccc1C(=O)O	FAS TE block 71 | FAS-TE inh conf 73
O=S(=O)(CC(O)COc1ccccc1Cl)c1ccccc1 (stereo unspecified)	none
Cc1ccc(S(=O)(=O)/N=C(\N)Nc2nc(C)c3ccccc3n2)cc1	none
Cn1c(=O)c(C(=O)c2ccccc2)nc2ccccc21	none
Cc1cccc(Cn2c(C)nc3ccc([N+](=O)[O-])cc3c2=O)c1	none
N#CCc1ccc(OC(=O)Nc2ccccc2)cc1	none
C=CCN(CC=C)Cc1c(O)ccc2c1oc(=O)c1ccccc12	none
COc1cc([N+](=O)[O-])c(OC)cc1Nc1ccccc1C(=O)O	none (no result: FXN GAA850 act, FAS TE block)
CCOc1ccc(-c2cc(C(=O)N/N=C/c3cccnc3)c3ccccc3n2)cc1	none
O=C1NC(=S)S/C1=C\c1cc2ccccc2nc1N1CCCCC1	FAS TE block 69 | FAS-TE inh conf 51
CCCNC(=O)c1cc(C2CCCCN2S(=O)(=O)c2cccc3cccnc23)on1 (stereo unspecified)	none
COCCOc1ccc(C(F)(F)F)cc1NC(=O)Cc1ccc(S(=O)(=O)N2CCOCC2)s1	FAS TE block 65 | FAS-TE inh conf 69
O=C(O)c1ccc(N2C(=O)C3C4c5ccccc5C(Br)(c5ccccc54)C3C2=O)cc1 (stereo unspecified)	none
Cc1onc(-c2c(Cl)cccc2Cl)c1-c1nc2cc(Cl)ccc2c(=O)o1	FAS TE block 54 | FAS-TE inh conf inactive
c1ccc2c(c1)[nH]c1ccccc12	none
O=C(Oc1ccccc1C(=O)Nc1ccccc1)c1ccc(Br)c([N+](=O)[O-])c1	FAS TE block 78 | FAS-TE inh conf 76
CC(NC(=O)c1cc([N+](=O)[O-])cc([N+](=O)[O-])c1)c1ccc(-n2ccnc2)cc1 (stereo unspecified)	FAS TE block 59 | FAS-TE inh conf 72
Cc1ccc(C2C(/C=C3/SC(=S)NC3=O)=C(c3cccs3)Oc3ccccc32)cc1 (stereo unspecified)	FAS TE block 64 | FAS-TE inh conf inactive
Cc1ccccc1-c1nc2ccccc2[nH]1	none
O=C(Cn1cc([N+](=O)[O-])cn1)N1CCc2ccccc2C1	FAS TE block 56 | FAS-TE inh conf 58
CN(C)S(=O)(=O)c1ccc2c(c1)C(=O)c1cc(S(=O)(=O)N(C)C)ccc1CC2	FAS TE block 79 | FAS-TE inh conf 94
O=C(Nc1ccc(OC(F)(F)F)cc1)c1cccc(-n2cnnn2)c1	FAS TE block 56 | FAS-TE inh conf inactive
O=C(CN1CCSC1=NCc1ccccc1)c1ccc(Cl)c(Cl)c1	FAS TE block 54 | FAS-TE inh conf inactive
CCCCNCc1nc2ccccc2c(=O)[nH]1	none
